Screening results deposited in PubChem BioAssay by National Center for Advancing Translational Sciences (NCATS).
LASV entry inh: inhibitors of Lassa virus binding or cell entry. Lassa virus pseudotype entry inhibition, cell reporter. Potency, µM (titrated, usually from 37.9 µM), for inactives: at the highest dose activity change, negative = inhibition, hits mostly inhibitors. actives 1.2% (n = 300,000); calls by dose curve; tested in HEK293 cells; note: potency is the fitted concentration of half-maximal effect; nearly all actives have a fitted effect of over 50% in size
FMDV inh: foot and mouth disease virus antiviral activity; FMDV antiviral cell-based qHTS; actives 1.2% (n = 410,000); Potency, µM (top dose mostly 57.9 µM), without a hit: at the top dose activity change, negative = inhibition, most hits filed as inhibitors; AID 1159524; calls by dose curve; tested in HEK293T cells; note: read-out not given here; potency is the fitted concentration of half-maximal effect; nearly all actives have a fitted effect of over 45% in size
Marburg entry inh: Marburg virus entry inhibition; actives 1.8% (n = 300,000); Marburg virus pseudotyped entry inhibition, cell reporter; AID 540276; Potency, µM (titrated, usually from 37.8 µM), for the others: at the highest dose activity change, negative = inhibition, hits mostly inhibitors; calls by dose curve; tested in HEK293 cells; note: potency is the fitted concentration of half-maximal effect
HCMV antiviral: inhibitors of human cytomegalovirus; HFF cells, HCMV-luciferase reporter, 72 h; stronger effect = lower value; activity change, negative = inhibition, % at 57.5 µM; actives 4.5% (n = 410,000); AID 1259415; in the data active = activity change below about -60%; inconclusive = no clear call, values can overlap the other calls; inactive = above about -39%
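Screen run at 2 compound doses on HFFs infected with reporter HCMV, MOI 1 PFU/cell. Luciferase activity from cell lysates at 72 h post infection gave inhibition relative to buffer-only and Salinomycin wells.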
Numbers without * were called inactive; ? = inconclusive; · = no result shown; [ ] = dose if it differs, or a comment. This is a sample that favours compounds with a hit; in the whole collection about 6.2% have one here. % is set by controls: 0 for no effect and ±100 for the full control effect.

SMILES | LASV entry inh | FMDV inh | Marburg entry inh | HCMV antiviral
O=C(c1ccc(F)cc1)N1CCc2c([nH]c3ccccc23)C1c1ccc(Cl)cc1 (stereo unspecified) | ? | -21.0% | · | -65.9*
CCOc1cnc(-c2c(-c3c(F)cccc3Cl)noc2C)o1 | 10.7% | -3.9% | 12.7% | 11.2
Cc1ccc(C(=O)n2c(N)nc3ccccc32)cc1 | ? | 10µM* | 7.94µM* | ?
Cc1c(C(=O)N2CCCC2)oc2c1-c1nn(CC(=O)NCc3ccccc3F)cc1CC2 | -12.4%[46.1 µM] | 3.6% | · | -64.5*
Cc1cccc(OCC(=O)Nc2ccc(N3CCN(C(=O)c4ccco4)CC3)cc2)c1C | -11.3%[46.1 µM] | -16.7% | ? | -10.3
Cc1ccc2nc(NC(=O)CCCc3nc4ccccc4s3)sc2c1 | ? | 15.3% | ? | 26.1
CCc1ccc2[nH]c3nc(SCC(=O)NNC(=O)c4ccc(C(C)(C)C)cc4)nnc3c2c1 | ? | -4.3% | 4.61µM* | -105.9*
COc1ccc(C)c2sc(NC(=O)CCS(=O)(=O)c3ccccc3)nc12 | ? | -17.3% | ? | -89.2*
CN1CCN(C(=O)c2cccc(-c3cnc4cnc(-c5ccccc5Oc5ccccc5)cn34)c2)CC1 | · | -14.0% | · | -12.8
Cc1cc(-c2ccccc2)nc2[n+]1CCN2C | -20.1% | · | -27.6% | -84.3*
CCOC(=O)C1=C(C(=O)OCC)C2N(Cc3ccc(C#N)cc3)c3ccccc3[C@@]23C[C@@H](C(=O)OC)N(S(=O)(=O)c2ccc(OC)cc2)C3=N1 (stereo partly specified) | · | · | · | -3.6
O=C(CSc1ccc(Cl)cc1)Nc1ccc(N2CCN(C(=O)c3ccco3)CC2)cc1 | -22.1% | 20µM* | ? | 1.9
O=C(Nc1ccc2nn(-c3ccccc3)nc2c1)c1ccc(Br)o1 | ? | 5.2% | ? | -64.8*
CC1CCc2c(sc(NC(=O)CSc3ncn[nH]3)c2C#N)C1 (stereo unspecified) | · | ? | · | -66.1*
C(=C\c1ccccn1)/c1ccccn1 | 5.8% | 40.2% | 6.8%[46.1 µM] | 79.9
Cc1ccc(NC(=O)c2c3c(nc4ccccc24)CCC3)cc1 | -3.9% | -6.2% | -10.8%[46.1 µM] | 18.4
CC(=O)Nc1ccc(NC(=O)c2ccc3c(c2)N(Cc2cccc(Cl)c2)C(=O)c2ccccc2S3=O)cc1 (stereo unspecified) | ? | -22.0% | · | -94.5*
CC(C)(C)c1ccc(OCc2ccc(C(=O)N/N=C3\CC4CC=CC34)cc2)cc1 (stereo unspecified) | -19.3% | 10.9% | 0.3% | -68.2*
CC(=O)Nc1ccc(NC(=O)COC(=O)c2c(C)nn(-c3ccccc3)c2C)cc1 | ? | -9.3% | 1.5% | -35.0
COC(=O)/C=C/c1sc2nc(C)cc(C)c2c1N=CN(C)C | 2.6% | 4.7% | ? | -67.5*
Cc1cc(C)cc(N2C(=O)CS(=O)(=O)C23C(=O)N(C)c2ccccc23)c1 (stereo unspecified) | ? | -9.1% | · | -3.5
Cn1c(=O)c2c(nc(SCC(=O)Nc3ccc(OC(F)(F)F)cc3)n2Cc2cccc(C(F)(F)F)c2)n(C)c1=O | ? | ? | -1.3%[46.1 µM] | 44.5
CC(c1ccccc1C(O)c1ccccc1)N(C)C (stereo unspecified) | 0.0% | · | -29.9% | -24.1
O=S(=O)(NCCc1ccc(F)cc1)c1ccccc1Br | -9.9%[46.1 µM] | · | · | ·
COc1ccccc1C(=O)Nc1ccc(S(=O)(=O)N2CCCC2)cc1 | -2.5% | -20.8% | 2.2% | -8.7
SMILES | LASV entry inh | FMDV inh | Marburg entry inh | HCMV antiviral
O=C(N/N=C/c1cccc2ccccc12)c1n[nH]c2c1CCCC2 | -34.9%[46.1 µM] | 31.4% | ? | -16.1
Cc1nn2cc(-c3cccc(Cl)c3)cnc2c1Cl | ? | 39.9% | 4.47µM* | 61.9
CCn1c(C(C)NC(C)=O)nc2ccccc21 (stereo unspecified) | · | 0.0% | · | 43.1
O=C(CSc1ccc(F)cc1)Nc1ccccc1Br | -0.1% | 46.4% | 4.5% | -61.4*
CCOC(=O)Cn1c(-c2ccc(OC)cc2)c(-c2ccc(OC)cc2)nnc1=O | · | -14.0% | · | -22.6
CCOC(=O)C1(CCc2ccccc2)CCN(Cc2ccc3c(c2)OCCO3)CC1 | ? | ? | ? | -77.0*
CCOc1ccc(Nc2nc(N)c(C(=O)c3ccccc3Cl)s2)cc1 | ? | 18.1% | · | -90.3*
COc1ccc(-n2c(SCC(=O)N3CCc4ccccc43)nc3c([nH]c4ccccc43)c2=O)cc1 | 12.6%[46.1 µM] | -16.3% | · | 34.7
Cc1ccc(-c2csc(NC(=O)COC(=O)c3cccc(S(=O)(=O)N4CCOCC4)c3)n2)cc1 | -24.4% | -6.2% | ? | 104.3
